Among all 39,000 compounds or so, about 3,300 (8.5%) were called active. For the sample, actives were picked, then their nearest neighbours and some compounds at random.
Each compound was assayed on HepG2 (assay: cytotoxicity call (relative viability < 0.9)). Conditions: 10 µM.
`CC(C)NC(=O)N(C)C[C@H]1OCCCC[C@H](C)Oc2ccc(NC(=O)C3CCCCC3)cc2C(=O)N([C@H](C)CO)C[C@H]1C` was tested, and the cytotoxicity call was “inactive”.
For `C[C@@H]1CN([C@@H](C)CO)C(=O)CCCn2cc(nn2)CO[C@H]1CN(C)S(=O)(=O)c1ccccc1C#N`, the cytotoxicity call was “inactive”.
`C[C@H]1CN([C@@H](C)CO)C(=O)c2cc(NS(=O)(=O)c3ccc(F)cc3)ccc2O[C@@H]1CN(C)Cc1ccc(-c2ccccc2)cc1` was tested, and the cytotoxicity call was “active”.
In the case of `CO[C@@H]1CN(C)C(=O)c2cc(NC(=O)Nc3ccccc3)ccc2OC[C@@H](C)N(C(=O)CN(C)C)C[C@H]1C`, the cytotoxicity call is reported as “inactive”.
For `C[C@H](CO)N1C[C@H](C)[C@@H](CN(C)C(=O)NC2CCCCC2)Oc2c(NC(=O)Nc3ccc(C(F)(F)F)cc3)cccc2C1=O`, the cytotoxicity call was “active”.
For `Cc1noc(C)c1NC(=O)N(C)C[C@H]1OCCCC[C@H](C)Oc2ccc(NC(=O)Nc3cccc4ccccc34)cc2C(=O)N([C@H](C)CO)C[C@@H]1C`, the cytotoxicity call was “inactive”.
`C[C@H](CO)N1C[C@H](C)[C@@H](CN(C)C(=O)c2ccccn2)Oc2cc(Br)ccc2S1(=O)=O` was tested, and the cytotoxicity call was “inactive”.
For `COc1ccc(S(=O)(=O)N(C)C[C@@H]2Oc3c(NC(=O)c4cc(C)nn4C)cccc3C(=O)N([C@@H](C)CO)C[C@H]2C)cc1`, the cytotoxicity call was “inactive”.
With `C[C@@H]1CN([C@@H](C)CO)C(=O)c2cc(NC(=O)Nc3ccccc3)ccc2O[C@H]1CN(C)Cc1ccc(Oc2ccccc2)cc1` the cytotoxicity call was “active”.
In the case of `Cc1noc(C)c1NC(=O)N(C)C[C@H]1Oc2ccc(NC(=O)NC(C)C)cc2CC(=O)N([C@H](C)CO)C[C@H]1C`, the cytotoxicity call is reported as “inactive”.
With `Cc1ccc(S[C@]2(C(=O)NC3CC3)CC(=O)N(Cc3cc(C(F)(F)F)cc(C(F)(F)F)c3)[C@@H]2c2ccc(CO)cc2)cc1` the cytotoxicity call was “inactive”.
`Cc1noc(C)c1NC(=O)N(C)C[C@H]1OCCCC[C@H](C)Oc2ccc(NS(=O)(=O)c3cccs3)cc2C(=O)N([C@H](C)CO)C[C@@H]1C` was tested, and the cytotoxicity call was “inactive”.
With `COc1cc2ncnc(Oc3cccc(NC(=O)Nc4cc(C(C)(C)C(F)(F)F)on4)c3)c2cc1OC` the cytotoxicity call was “inactive”.
For `COc1ccc(S(=O)(=O)N(C)C[C@@H]2Oc3ccc(NC(=O)Nc4cccc5ccccc45)cc3C(=O)N([C@@H](C)CO)C[C@H]2C)cc1`, the cytotoxicity call was “inactive”.
For `Cc1noc(C)c1NC(=O)N(C)C[C@H]1Oc2ccc(NC(=O)Cn3cnnn3)cc2CC(=O)N([C@H](C)CO)C[C@@H]1C`, the cytotoxicity call was “inactive”.
In the case of `C[C@@H]1CCCCO[C@H](CN(C)CC2CCCCC2)[C@H](C)CN([C@H](C)CO)C(=O)c2cc(NC(=O)Cc3ccccc3)ccc2O1`, the cytotoxicity call is reported as “inactive”.
`CO[C@@H]1CN(C)C(=O)c2ccc(NS(=O)(=O)c3cn(C)cn3)cc2OC[C@@H](C)N(CC2CC2)C[C@H]1C` was tested, and the cytotoxicity call was “inactive”.
`COc1ccc(NC(=O)Nc2ccc3c(c2)C(=O)N([C@@H](C)CO)C[C@@H](C)[C@@H](CN(C)S(=O)(=O)c2ccc(Cl)cc2)OCCCC[C@@H](C)O3)cc1` was tested, and the cytotoxicity call was “inactive”.
With `Cc1noc(C)c1S(=O)(=O)Nc1ccc2c(c1)CC(=O)N([C@H](C)CO)C[C@H](C)[C@H](CN(C)S(=O)(=O)c1cn(C)cn1)O2` the cytotoxicity call was “inactive”.
`CC(C)NC(=N)NC(=N)Nc1ccc(Cl)cc1.Cl` was tested, and the cytotoxicity call was “active”.
With `COc1ccc([Si](C)(C)[C@@H]2[C@@H](CCO)O[C@]3(C(=O)N(Cc4ccccc4)c4ccc(N5C(=O)c6ccccc6Oc6ccccc65)cc43)[C@H]2C)cc1` the cytotoxicity call was “inactive”.
`C[C@@H]1CCCCO[C@@H](CN(C)Cc2ccc(C(F)(F)F)cc2)[C@H](C)CN([C@H](C)CO)C(=O)c2cc(NC(=O)Nc3ccc(C(F)(F)F)cc3)ccc2O1` was tested, and the cytotoxicity call was “inactive”.
For `C[C@@H]1CCCCO[C@@H](CN(C)C(=O)Nc2cccc3ccccc23)[C@@H](C)CN([C@H](C)CO)C(=O)c2cc(NS(=O)(=O)c3ccc(Cl)cc3)ccc2O1`, the cytotoxicity call was “inactive”.
With `Cc1ccc(S(=O)(=O)N(C)C[C@H]2OCCCC[C@H](C)Oc3ccc(NS(C)(=O)=O)cc3C(=O)N([C@H](C)CO)C[C@H]2C)cc1` the cytotoxicity call was “inactive”.
For `C[C@H]1CN([C@@H](C)CO)C(=O)c2cc(NS(=O)(=O)c3ccc(Cl)cc3)ccc2O[C@H]1CN(C)Cc1ccc(C(F)(F)F)cc1`, the cytotoxicity call was “inactive”.
For `CCOc1ccc(NC(C)=O)cc1`, the cytotoxicity call was “inactive”.
For `C[C@@H](N)c1ccc(C(=O)Nc2ccnc3[nH]ccc23)cc1`, the cytotoxicity call was “active”.
`C[C@@H]1CN([C@@H](C)CO)C(=O)c2cccc(NS(=O)(=O)c3ccc(F)cc3)c2O[C@H]1CN(C)CC1CC1` was tested, and the cytotoxicity call was “inactive”.
In the case of `C[C@H](CO)N1C[C@H](C)[C@@H](CN(C)C(=O)C2CCCCC2)OCCCC[C@H](C)Oc2ccc(NC(=O)Nc3ccccc3)cc2C1=O`, the cytotoxicity call is reported as “inactive”.
`NC(=O)NS(=O)(=O)c1ccc(N)cc1` was tested, and the cytotoxicity call was “inactive”.
For `COc1ccc(S(=O)(=O)N(C)C[C@H]2Oc3ccc(NC(=O)Nc4c(C)noc4C)cc3CC(=O)N([C@@H](C)CO)C[C@@H]2C)cc1`, the cytotoxicity call was “inactive”.
For `C[C@@H]1CCCCO[C@H](CN(C)CC2CCCCC2)[C@@H](C)CN([C@H](C)CO)C(=O)c2cc(NS(=O)(=O)c3ccc(F)cc3)ccc2O1`, the cytotoxicity call was “inactive”.
In the case of `Cc1ccc(S(=O)(=O)Nc2ccc3c(c2)C(=O)N([C@@H](C)CO)C[C@@H](C)[C@H](CN(C)C(=O)NC2CCCCC2)OCCCC[C@@H](C)O3)cc1`, the cytotoxicity call is reported as “active”.
`C[C@@H]1CN([C@@H](C)CO)C(=O)Cc2cc(NC(=O)Nc3ccc4c(c3)OCO4)ccc2O[C@H]1CN(C)Cc1ccc(Cl)c(Cl)c1` was tested, and the cytotoxicity call was “active”.
`C[C@@H]1CN([C@H](C)CO)C(=O)c2cc(NC(=O)CCC(F)(F)F)ccc2O[C@@H](C)CCCCO[C@H]1CN(C)S(=O)(=O)c1cccs1` was tested, and the cytotoxicity call was “inactive”.
For `Cc1noc(C)c1S(=O)(=O)Nc1ccc2c(c1)C(=O)N([C@@H](C)CO)C[C@@H](C)[C@@H](CN(C)S(=O)(=O)c1ccc(F)cc1)O2`, the cytotoxicity call was “inactive”.
In the case of `C[C@@H]1CN([C@@H](C)CO)C(=O)c2cc(NC(=O)Nc3cccc4ccccc34)ccc2O[C@H]1CN(C)Cc1ccccc1`, the cytotoxicity call is reported as “inactive”.
`C[C@@H]1CN([C@H](C)CO)C(=O)Cc2cc(NC(=O)CCC(F)(F)F)ccc2O[C@@H]1CN(C)Cc1ccc(Cl)c(Cl)c1` was tested, and the cytotoxicity call was “inactive”.
`C[C@@H]1CN([C@@H](C)CO)C(=O)c2cc(NS(=O)(=O)c3ccc(F)cc3)ccc2O[C@@H]1CN(C)Cc1ccc(Cl)c(Cl)c1` was tested, and the cytotoxicity call was “inactive”.
With `COc1ccc(NC(=O)Nc2ccc3c(c2)[C@@H]2C[C@@H](CC(=O)N4CCN(C)CC4)O[C@@H](CO)[C@@H]2O3)cc1` the cytotoxicity call was “inactive”.
With `C[C@H]1CCCCO[C@@H](CN(C)C(=O)Nc2ccc(C(F)(F)F)cc2)[C@@H](C)CN([C@@H](C)CO)C(=O)c2cc(NC(=O)c3ccncc3)ccc2O1` the cytotoxicity call was “inactive”.
For `C=CCNC(=O)[C@H]1[C@@H]2C(=O)O[C@@H](c3ccccc3)[C@@H](c3ccccc3)N2[C@@H](c2ccccc2OCCO)[C@]12C(=O)N(C(=O)OCCOC)c1ccc(C#CC3(O)CCCCCC3)cc12`, the cytotoxicity call was “active”.
For `C[C@H](CO)N1C[C@H](C)[C@@H](CN(C)Cc2ccc(Cl)c(Cl)c2)OCCCC[C@H](C)Oc2ccc(NS(=O)(=O)c3ccccc3)cc2C1=O`, the cytotoxicity call was “active”.
For `CN(C)CCCCNC(=O)[C@H]1C[C@H]2C(=O)NCC(=O)N2[C@H]1c1cccc(OCCO)c1`, the cytotoxicity call was “inactive”.
For `C[C@H](CO)N1C[C@H](C)[C@@H](CN(C)Cc2ccc(Oc3ccccc3)cc2)Oc2ccc(NC(=O)Nc3ccc(C(F)(F)F)cc3)cc2CC1=O`, the cytotoxicity call was “active”.
With `C[C@H]1CN([C@@H](C)CO)S(=O)(=O)c2ccc(C#CCC3CCCC3)cc2O[C@@H]1CN(C)C(=O)CN(C)C` the cytotoxicity call was “inactive”.
In the case of `C[C@@H]1CN([C@H](C)CO)C(=O)c2cc(NC(=O)Cc3ccccc3)ccc2O[C@@H]1CN(C)Cc1ccc(-c2ccccc2)cc1`, the cytotoxicity call is reported as “inactive”.
In the case of `O=C(C[C@H]1C=C[C@@H](NC(=O)c2ccc(F)cc2)[C@@H](CO)O1)NCc1ccncn1`, the cytotoxicity call is reported as “inactive”.
With `C[C@@H]1CCCCO[C@@H](CN(C)Cc2ccc(Cl)c(Cl)c2)[C@@H](C)CN([C@H](C)CO)C(=O)c2cc(NS(=O)(=O)c3ccc(Cl)cc3)ccc2O1` the cytotoxicity call was “inactive”.
For `C[C@@H]1CN([C@@H](C)CO)C(=O)c2cccc(NS(=O)(=O)c3ccc(Cl)cc3)c2O[C@H]1CN(C)Cc1ccc(-c2ccccc2)cc1`, the cytotoxicity call was “inactive”.
With `N=C(N)Nc1nc(=O)c2ccccc2s1` the cytotoxicity call was “inactive”.
With `Oc1c(I)cc(I)c2cccnc12` the cytotoxicity call was “active”.
In the case of `C[C@@H]1CCCCO[C@H](CN(C)S(=O)(=O)c2ccccc2)[C@H](C)CN([C@H](C)CO)C(=O)c2cc(NS(C)(=O)=O)ccc2O1`, the cytotoxicity call is reported as “inactive”.
With `C[C@@H]1CCCCO[C@@H](CN(C)C(=O)Nc2ccccc2)[C@@H](C)CN([C@@H](C)CO)C(=O)c2cc(NC(=O)Nc3ccc(C(F)(F)F)cc3)ccc2O1` the cytotoxicity call was “active”.
For `CC(C)NC(=O)Nc1ccc2c(c1)C(=O)N([C@@H](C)CO)C[C@@H](C)[C@@H](CN(C)C(=O)Nc1cccc3ccccc13)OCCCC[C@@H](C)O2`, the cytotoxicity call was “inactive”.
In the case of `CCN(CC)CCCC(C)Nc1c2ccc(Cl)cc2nc2ccc(OC)cc12.Cl.Cl` (stereo not given), the cytotoxicity call is reported as “active”.
With `COc1ccc(NC(=O)Nc2ccc3c(c2)C(=O)N([C@H](C)CO)C[C@H](C)[C@H](CN(C)CC2CCCCC2)OCCCC[C@@H](C)O3)cc1` the cytotoxicity call was “inactive”.
`COCC#Cc1cnc2c(c1)C(=O)N([C@H](C)CO)C[C@@H](C)[C@H](CN(C)C(C)=O)O2` was tested, and the cytotoxicity call was “inactive”.
In the case of `C[C@H]1CCCCO[C@@H](CN(C)Cc2ccc(C(F)(F)F)cc2)[C@@H](C)CN([C@@H](C)CO)C(=O)c2cc(NC(=O)C3CCCCC3)ccc2O1`, the cytotoxicity call is reported as “inactive”.
For `C[C@H]1CN([C@@H](C)CO)C(=O)Cc2cc(NC(=O)c3ccncc3)ccc2O[C@H]1CN(C)Cc1ccncc1`, the cytotoxicity call was “inactive”.

— the antibiotic and cytotoxicity screens of Wong et al. (2023)
